In PubChem BioAssay AID623911 (Vanderbilt High Throughput Screening Facility, 2012):
Screen size: about 2,100 compounds; about 770 (37%) were called active.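 The calls were made as follows: active = by-eye trace score of 1 for enhancers or -1 for inhibitors, so actives lie on both sides (some results past the limit were not filed as active); inactive = score 0, or 3 fluorescent, or 4 baseline rise.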 This is one part of the list.

The compounds below were run against G protein-activated inward rectifier potassium channel 2 (Homo sapiens) + G protein-activated inward rectifier potassium channel 1 (Homo sapiens) (UniProt P48051+P48549) (assay: GIRK1/2 thallium flux modulators, retest, confirmation, cell-based, HEK293 rmGlu8/hGIRK1/2, FluoZin-2 (AID 623911)). Settings: HEK293 rmGlu8/hGIRK1/2, thallium flux FluoZin-2; actives lie on both sides; glutamate co-added at its EC20 level.
G protein-activated inward rectifier potassium channel 2 (Homo sapiens) + G protein-activated inward rectifier potassium channel 1 (Homo sapiens), sequence (P48051 whole entry, looked up): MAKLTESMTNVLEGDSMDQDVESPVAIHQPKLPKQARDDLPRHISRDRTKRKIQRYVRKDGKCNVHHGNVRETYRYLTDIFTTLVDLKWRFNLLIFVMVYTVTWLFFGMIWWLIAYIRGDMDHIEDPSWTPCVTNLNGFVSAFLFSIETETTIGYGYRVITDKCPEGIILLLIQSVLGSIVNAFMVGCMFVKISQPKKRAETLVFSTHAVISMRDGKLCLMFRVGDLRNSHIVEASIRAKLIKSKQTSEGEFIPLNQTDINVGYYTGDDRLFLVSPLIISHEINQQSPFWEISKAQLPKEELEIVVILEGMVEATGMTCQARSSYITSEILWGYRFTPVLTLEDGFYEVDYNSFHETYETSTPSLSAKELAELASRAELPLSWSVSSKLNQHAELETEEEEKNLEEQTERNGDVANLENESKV
G protein-activated inward rectifier potassium channel 2 (Homo sapiens) + G protein-activated inward rectifier potassium channel 1 (Homo sapiens), sequence (P48549 whole entry, looked up): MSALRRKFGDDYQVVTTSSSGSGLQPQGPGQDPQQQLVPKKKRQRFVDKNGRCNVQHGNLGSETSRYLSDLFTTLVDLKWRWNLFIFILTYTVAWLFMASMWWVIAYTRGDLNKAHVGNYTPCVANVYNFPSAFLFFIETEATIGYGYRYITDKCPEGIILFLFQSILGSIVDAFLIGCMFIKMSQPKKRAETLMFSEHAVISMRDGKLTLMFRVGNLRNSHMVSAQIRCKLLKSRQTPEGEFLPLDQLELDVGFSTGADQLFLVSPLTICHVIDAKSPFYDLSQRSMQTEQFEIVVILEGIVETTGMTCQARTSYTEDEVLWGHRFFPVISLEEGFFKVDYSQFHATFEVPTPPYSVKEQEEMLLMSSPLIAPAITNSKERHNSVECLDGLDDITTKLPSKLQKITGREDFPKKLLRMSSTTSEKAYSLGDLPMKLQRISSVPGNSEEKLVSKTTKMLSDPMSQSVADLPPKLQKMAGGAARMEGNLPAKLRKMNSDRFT

Row | Compound | manual score
1 | CCOC(=O)C1=C(C)Nc2nnnn2C1c1ccccc1Cl (centres undefined) | -1 (active)
2 | COCCn1c(=S)[nH]c2cc(C(=O)N3CCN(c4ccc(F)cc4)CC3)ccc2c1=O | 0 (inactive)
3 | O=S(=O)(c1ccc(Cl)c(F)c1)N1CCC(c2nc(-c3ccncc3)no2)CC1 | 1 (active)
4 | Cc1ccsc1/C=N/NC(=O)c1sccc1C | 0 (inactive)
5 | COc1ccc(OCC(=O)NC(=S)Nc2ccc(N3CCOCC3)c(Cl)c2)cc1 | 0 (inactive)
6 | Cc1ccc2cccc(NC(=S)NC(=O)c3ccnn3C)c2n1 | 0 (inactive)
7 | CCOc1ccccc1Cn1c(=O)oc2ccc(C)cc21 | -1 (active)
8 | Cc1cccc(OCC(=O)NC(=S)Nc2ccccc2N2CCOCC2)c1 | 0 (inactive)
9 | O=C(c1ccco1)N1CCN(C(=O)c2cnn3c2NC(c2cccs2)CC3C(F)(F)F)CC1 (centres undefined) | 0 (inactive)
10 | CC(C)c1nc(N2CCN(C(=O)c3ccccc3)CC2)c(C#N)c2c1COC(C)(C)C2 | -1 (active)
11 | O=C(CSc1cccc2cccc(Cl)c12)NCc1cccs1 | 0 (inactive)
12 | Cc1cccc(S(=O)(=O)Nc2cccc3c2C(=O)c2ccccc2-3)c1 | 0 (inactive)
13 | Cc1ccc(NC(=O)Cc2ccccc2Cl)cc1S(=O)(=O)N(C)C | 1 (active)
14 | O=C(O)c1cnc(-c2ccccc2)nc1Sc1ccccc1Cl | 0 (inactive)
15 | Cc1cc(NC(=O)CSc2nc3ccccc3c(=O)n2Cc2ccccc2)no1 | 0 (inactive)
16 | COc1c(Cl)cc(Cl)cc1CNCCNCC(C)O (centres undefined) | 1 (active)
17 | COc1ccc(-c2nnc(Nc3nc4c(OC)cccc4s3)o2)cc1 | 1 (active)
18 | Cc1nccn1CCc1nc(N)nc(N)n1 | 0 (inactive)
19 | c1cn(C23CC4CC(CC(C4)C2)C3)cn1 | -1 (active)
20 | COc1ccc(NC(=O)Nc2ccccc2OC)cc1 | 0 (inactive)
21 | CCOC(=O)c1c(NS(=O)(=O)Cc2ccccc2)sc2c1CCCC2 | 1 (active)
22 | Oc1ccccc1CNc1ccc(Br)cn1 | 0 (inactive)

Row | Compound | manual score
23 | Cc1cccc(OCC(O)Cn2c(=N)n(CCN3CCCCC3)c3ccccc32)c1 (centres undefined) | -1 (active)
24 | CC1=CC(C)(C)n2c(O)c(N=NC(N)=S)c3cccc1c32 | 0 (inactive)
25 | Cc1ccc(NC(=S)NCc2ccccc2)cc1[N+](=O)[O-] | 1 (active)
26 | CCCCSc1nc(N)c(NC(=O)c2ccco2)c(=O)[nH]1 | 0 (inactive)
27 | CCCN(CCC)CC(O)Cn1cc(/C=C/C(=O)c2cccs2)c2ccccc21 (centres undefined) | 3 (inactive)
28 | CCOc1ccccc1NC(=O)CSc1nnc(-c2ccccn2)n1Cc1ccco1 | 0 (inactive)
29 | Fc1ccc(NC(=S)N/N=C/c2ccc(F)c(F)c2)c(F)c1 | 1 (active)
30 | COc1ccc(CN(C)CC(=O)NC(=O)NCc2ccccc2)cc1OC | 0 (inactive)
31 | Cc1onc(-c2c(F)cccc2Cl)c1C(=O)OCn1nnc2ccccc2c1=O | -1 (active)
32 | O=C1CS/C(=N\C(=O)N2c3ccccc3Sc3ccccc32)N1 | 0 (inactive)
33 | O=C(NNS(=O)(=O)c1cc(Cl)cc(Cl)c1)c1sccc1-n1cccc1 | 1 (active)
34 | CC1(C)Cc2ccccc2C(/C(=N\Nc2cccc(Cl)c2)C(N)=O)=N1 | 0 (inactive)
35 | COc1ccc(OC)c(S(=O)(=O)N(C)CC(=O)N2CCN(c3ccccc3F)CC2)c1 | 0 (inactive)
36 | CCC1CCCCN1CCCn1c(=S)[nH]c2ccccc2c1=O (centres undefined) | 0 (inactive)
37 | c1ccc(-c2nnc3ccc(N4CCCC4)nn23)cc1 | 0 (inactive)
38 | Cc1cc2nc(CCN(C(=S)NCC(C)C)C3CCCC3)[nH]c2cc1C | 0 (inactive)
39 | Oc1cccc(Nc2nc(NCC3CCCO3)c3ccccc3n2)c1 (centres undefined) | -1 (active)
40 | O=C(c1ccc2nccnc2c1)N1CCN(Cc2ccc3c(c2)OCO3)CC1 | 1 (active)
41 | Cc1ccc(N=Cc2cc3c(cc2O)OC(N)=C(C#N)C3c2ccccc2)cc1 (centres undefined) | 0 (inactive)
42 | CN(C(=S)NC(=O)c1ccccc1Br)C1CCCCC1 | 1 (active)
43 | O=C(O)c1cccc(Nc2nc(N3CCOCC3)nc(N3CCOCC3)n2)c1 | 0 (inactive)
44 | CC(C)CCn1c(S(=O)(=O)O)nc2ccccc21 | 0 (inactive)

Row | Compound | manual score
45 | Cn1nc(C(F)(F)F)c2cc(NC(=O)OCc3ccc(F)cc3)sc21 | 0 (inactive)
46 | CCC(C)NC(=O)CSc1nc2ccccc2c(=O)n1Cc1ccc(OC)cc1 (centres undefined) | 0 (inactive)
47 | CC12CCC(C(=O)N3CCCc4ccccc43)(CC1=O)C2(C)C (centres undefined) | 0 (inactive)
48 | O=C1/C(=C\c2ccccn2)SC(=S)N1Nc1ncc(C(F)(F)F)cc1Cl | 0 (inactive)
49 | O=C(NNC(=O)c1cccs1)Nc1cccc(Cl)c1 | 1 (active)
50 | Cn1c(=O)cc(OCCCC(=O)NCc2ccc3c(c2)OCO3)c2ccccc21 | 0 (inactive)
51 | O=C(Nc1nc(-c2ccccn2)cs1)c1ccc(Br)s1 | 0 (inactive)
52 | CCN1CCCC1CNC(=O)CSCc1nc(-c2ccccc2C)oc1C (centres undefined) | -1 (active)
53 | Cc1ccccc1-n1c(SCc2ccccn2)nc2n[nH]c(C)c2c1=N | 0 (inactive)
54 | CCCCn1c(-c2ccc(Cl)cc2)nc2c(=O)n(C)c(=O)[nH]c21 | 0 (inactive)
55 | C/C(=N\NC(=S)Nc1ccc(F)cc1)c1ccc2c(c1)OCCO2 | 1 (active)
56 | CC(=O)c1cccc(NC(=O)C2CCCN2S(=O)(=O)c2cccc3cccnc23)c1 (centres undefined) | 0 (inactive)
57 | O=C(NC(=S)Nc1ccccc1)c1cc(-c2ccccc2)nc2ccccc12 | 0 (inactive)
58 | Fc1ccc(/C=N/NC(=S)Nc2ccc(Cl)cc2)cc1F | 0 (inactive)
59 | O=C(N/N=C\c1cc(Br)c(Br)o1)c1cncc(Br)c1 | 1 (active)
60 | Cc1cc(C(F)(F)F)c2c(=O)[nH]c(=O)n(Cc3ccccc3)c2n1 | 0 (inactive)
61 | Cc1sccc1C1C(C#N)=C(N)SC(N)=C1C#N | 0 (inactive)
62 | CCCc1ccc(OCC(=O)NNC(=S)NC(=O)c2ccco2)cc1 | 1 (active)
63 | O=c1c2ccccc2nc(-c2cccc(Cl)c2)n1O | 1 (active)
64 | O=c1c2ccccc2c(C=NCc2ccccn2)c(O)n1-c1ccccc1 | 0 (inactive)
65 | CCC(=O)Oc1oc(-c2ccccc2)nc1C=Nc1ccccc1OC | 0 (inactive)
66 | Cc1cc(=O)n2[nH]c(C)c(-c3ccccc3)c2n1 | 0.5 (inactive)

Row | Compound | manual score
67 | O=C(Nn1cnnc1)c1cc2cc(Br)ccc2oc1=O | 0 (inactive)
68 | CCC(C)NC(=O)CN1C(=O)CC(C)(C)S(=O)(=O)c2ccccc21 (centres undefined) | 0 (inactive)
69 | CC1CCC/C(=N\NC(=O)COc2ccc(Cl)cc2Cl)C1 (centres undefined) | 1 (active)
70 | O=C(NCCCCNC(=O)c1cccnc1)c1cccnc1 | 0 (inactive)
71 | CCOC(=O)c1cccc(NC(=O)CSc2nnc(C3CCCCC3)n2C)c1 | 0 (inactive)
72 | Cc1ccc(NC2CC(=O)N(CCc3ccccc3)C2=O)cc1 (centres undefined) | 0 (inactive)
73 | COc1cc(/C=C2/SC(=S)NC2=O)ccc1OS(=O)(=O)c1ccc(C)cc1 | 0 (inactive)
74 | Cc1csc(SCC(=O)Nc2nc3ccccc3s2)n1 | 0 (inactive)
75 | Cc1[nH]n(-c2ccc(F)cc2)c(=O)c1/C=N/c1sc2c(c1C#N)CCCC2 | 3 (inactive)
76 | COc1ccc(C(C)n2c(C)c3c(C)nnc(C)c3c2C)cc1 (centres undefined) | -1 (active)
77 | CCC(=O)Nc1nc2ccc3nc(C)sc3c2s1 | 0 (inactive)
78 | CCc1c(O)nc(SCC(=O)Nc2ccc(OC)cc2)n(C2CCCCC2)c1=O | 0 (inactive)
79 | Cc1ccccc1C(=O)Nc1ccc2nc3n(c(=O)c2c1)CCC3 | 0 (inactive)
80 | CCCCN(C)CC(O)Cn1cc(/C=C/C(=O)c2cccs2)c2ccccc21 (centres undefined) | 3 (inactive)
81 | COc1ccc(C)cc1NC(=O)Nc1ccccc1 | 1 (active)
82 | c1ccc2c(N3CCCCCC3)nc(-c3ccncc3)nc2c1 | -1 (active)
83 | Cc1ccc(OCC(=O)N/N=C/c2cccn2C)cc1 | 0 (inactive)
84 | C=CCn1c(=S)[nH]c2sc3c(c2c1=O)CCC3 | 1 (active)
85 | CCSc1nnc(NC(=O)CC)s1 | 0 (inactive)
86 | Cc1ccccc1C(=O)NNC(=S)NC(=O)c1ccccc1 | 1 (active)
87 | N#CC1=C(N)SC(N)=C(C#N)C1c1c(Cl)cccc1Cl | -1 (active)
88 | CCOC(=O)c1ccccc1NC(=O)CSc1nnc(Cc2cccn2C)n1-c1ccc(F)cc1 | -1 (active)

Row | Compound | manual score
89 | O=C(COc1ccccc1)NC(=S)Nc1cccc([N+](=O)[O-])c1 | 1 (active)
90 | COc1ccc(NC(=O)C(=O)NNC(=O)c2cccs2)c(OC)c1 | 1 (active)
91 | CCOC(=O)Cc1csc(NC(=S)NC(=O)c2ccccc2)n1 | 1 (active)
92 | COC(=O)C(C)N(C(=O)c1cccc(Cl)c1)c1c(C)cccc1C (centres undefined) | -1 (active)
93 | CC(C)(C)c1ccc(C(=O)NC(=S)Nn2cnnc2)cc1 | 0 (inactive)
94 | CCCN(CCC)CCCOC(=O)c1ccc(Cl)cc1Cl | -1 (active)
95 | CCOC(=O)c1c(-c2ccc(C)o2)csc1NC(=S)NC(=O)N(C)C | 1 (active)
96 | COc1ccc(-c2ccnc3nc(Sc4ncc(C(F)(F)F)cc4Cl)nn23)cc1 | 0.5 (inactive)
97 | CCOC(=O)c1c(NC(=S)NC)sc2c1CC(C)(C)SC2 | 1 (active)
98 | Cc1ccc(NC(=S)NNc2ncc(C(F)(F)F)cc2Cl)c(C)c1 | 0 (inactive)
99 | COC(=O)c1[nH]c2ccc(C)cc2c1NC(=O)CCN1CCN(Cc2ccc3c(c2)OCO3)CC1 | -1 (active)
100 | C/C(CC(=O)NCC(C)C)=N\NC(=O)COc1cc(C)c(Br)cc1Br | 1 (active)
101 | O=C(NNS(=O)(=O)c1ccccc1F)c1cccc(S(=O)(=O)N2CCOCC2)c1 | 0 (inactive)
102 | CC(/C=N/n1c(-c2ccccc2)n[nH]c1=S)=C\c1ccco1 | 0 (inactive)
103 | CCN(CC)CCN1C(=O)c2oc3ccccc3c(=O)c2C1c1ccccc1 (centres undefined) | 0 (inactive)
104 | CC1CCCN(Cc2cccc(Oc3ccccc3)c2)C1 (centres undefined) | 0.5 (inactive)
105 | CCOC(=O)CSc1cc(CSc2ccccc2)nc(-c2ccccc2)n1 | 0 (inactive)
106 | CC(C)(C)C1CCC2(CC1)Nc1cccc3cccc(c13)N2 | 0 (inactive)
107 | Cc1cccc(C(=O)CC(=O)c2cc(Cl)ccc2O)c1 | 0.5 (inactive)
108 | O=C(Oc1ccccc1)c1cccc(COC(=O)c2cnccn2)c1 | 0 (inactive)
109 | CC12CCC(C(=O)N(CSC(=S)N/N=C\c3ccccc3)C1=O)C2(C)C (centres undefined) | 1 (active)
